# Screen size: about 320,000 compounds; about 2,100 (0.66%) were called active. Another 53% or so got no clear call; they are omitted. Calls follow the shape of the dose curve; as a rule, active = well fitted inhibition curve with a large enough effect in the signal ratio, with a control signal flat (not every such curve was filed as active); inconclusive = small, poorly fitted or top-dose-only effect, or effect the other way, or a change in a side signal; inactive = flat fitted curve, though single readings scatter; the % refers to the signal ratio. Only a selection was taken, and actives are over-represented in it overall.
# Test: qHTS Assay for Lipid Storage Modulators in Drosophila S3 Cells;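 as to cell number change: cells counted by Cell Tracker Red CMTPX staining in the red channel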; as to lipid storage change, negative = inhibition: % is scaled to controls: 0 for no effect and ±100 for the full control effect
# Details: BODIPY lipid droplet fluorescence, 18-24 h, cells fed with added oleic acid; cell number change: measured here: cell count max response; series mostly up to 46.1 µM; lipid storage change, negative = inhibition: at the top concentration
# Method in brief: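 Drosophila S3 cells got compounds at several concentrations plus oleic acid (400 uM solution). Laser-scanning cytometry with 488 nm excitation read lipid droplets at 500-530 nm and cells at 575-640 nm. Percent activity was relative to 20 uM Triacsin C.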
# Potency is read from the fitted curve at half-maximal effect.
SMILES,Potency,cell number change [%],"lipid storage change, negative = inhibition",outcome
CN(CC1CCCO1)S(=O)(=O)c1ccc(C(=O)Nc2ccc3c(c2)OCO3)cc1 (stereo unspecified),,16.6,11.3% (inactive),
CCOc1ccc(N(CC(=O)NCCSCc2ccc(Cl)cc2)S(C)(=O)=O)cc1,9.2 µM (active),-19.8,,
COc1ccc(C(C)=O)cc1COC(=O)c1cc2ccccc2cc1O,20.6 µM (active),-9.52,,
COC(=O)c1ccc(NC(=O)c2ccc(NS(=O)(=O)c3cccc4cccnc34)cc2)cc1,,-0.185,4.09% (inactive),
O=C(CCCCCNC(=O)c1ccccc1)N/N=C/c1ccccc1O,9.2 µM (active),-19.4,,
NC(=O)c1ccsc1NC(=O)COC(=O)COc1ccccc1F,,-3.04,8.92% (inactive),
COC(=O)[C@H](CCSC)NC(=O)NCc1ccccc1F,,-14.5,,inactive
O=C(c1ccco1)N1CCN(S(=O)(=O)c2cccc([N+](=O)[O-])c2)CC1,,-1.91,28.6% (inactive),
CC(=O)Nc1ccc(-n2c(C)ccc2-c2ccccc2)cc1,,12.4,6.88% (inactive),
CN1CCN(C(=O)CCn2c(=O)c3cccn3c3cccnc32)CC1,,17.7,-18.5% (inactive),
COc1ccc(CCNC(=O)CN2C(=O)c3ccccc3S2(=O)=O)cc1,,8.78,0.948% (inactive),
C/C(CC(=O)Nc1ccc(Cl)cc1Cl)=N\NC(=O)c1ccncc1,,23,15.2% (inactive),
N#Cc1ccc(Cl)cc1NC(=O)CNCc1cccs1,,4.81,18.5% (inactive),
Cc1ccc(NC2CCCN(C(=O)c3cnc4ccccn4c3=O)C2)cc1C (stereo unspecified),,10.1,-4% (inactive),
NC(=O)Nc1ccc(C(=O)OCC(=O)N2CCCC2=O)cc1,,-27.9,,inactive
COc1cccc(-c2cc(C(=O)Nc3ccc4c(c3)OCCO4)c3ccccc3n2)c1,,,,inactive
COC(=O)[C@@]12CCCCN1[C@H](c1ccc(-c3ccc(OC)cc3)cc1)[C@@H]1C(=O)N(C)C(=O)[C@@H]12,,,,inactive
Cc1ccc(C(CNC(=O)Nc2ccccc2)N2CCN(C)CC2)cc1 (stereo unspecified),7.31 µM (active),20.2,,
COc1cc(C(=O)N(Cc2ccc(C)o2)C2CCS(=O)(=O)C2)cc(OC)c1OC (stereo unspecified),,-6.11,,inactive
O=[N+]([O-])/C(=C\Nc1ccc(F)cc1F)S(=O)(=O)c1ccccc1,,,9% (inactive),
COc1ccc(C(=O)CSc2nnc(CNC(=O)c3ccccc3F)n2C)cc1OC,,0.87,-9.91% (inactive),
O=C(NC1(C(=O)NC2CCCCC2)CCCCC1)c1ccc2c(c1)OCO2,,4.66,-0.326% (inactive),
CCCNc1nc2ccccc2c(=O)[nH]1,,-7.59,8.85% (inactive),
Cc1ccc(C(=O)OCC(=O)NCCNC(=O)COC(=O)c2ccc(C)o2)o1,,26.3,,inactive [at 0.0737 µM]
Cc1cc(=O)oc2c(C)c(OC(C)C(=O)N3CC[C@@]4(O)CCCC[C@H]4C3)ccc12 (stereo partly specified),0.731 µM (active),-0.971,,
O=C(N/N=C/c1ccc(-c2cccc(C(F)(F)F)c2)o1)c1cccc(F)c1,,,,inactive

SMILES,Potency,cell number change [%],"lipid storage change, negative = inhibition",outcome
O=C(OCCCc1cc2ccccc2c(=O)o1)c1ccc2c(c1)OCO2,,-12,0.96% (inactive),
COc1ccc(CC(=O)Nc2nc(-c3ccc(F)c(F)c3)cs2)cc1OC,6.51 µM (active),21,,
Cc1cc(NC(C)C)n2c(nc3ccccc32)c1C#N,16.4 µM (active),-88.9,,
CCCCC(=O)Nc1ccc(C(=O)N2CCN(C)CC2)cc1,,,,inactive
CCOc1cc2[nH]c(=O)n(CCc3ccc(OC)c(OC)c3)c(=O)c2cc1OCC,,0.389,10.7% (inactive),
CS(=O)(=O)c1ccc(C(=O)Nc2cccc(-c3nc4ccccc4[nH]3)c2)cc1,,3.88,,inactive
COC(=O)/C=C1\SC(=NC(=O)c2cccc(Cl)c2)NC1=O,,-23.4,,inactive
Cc1nc2c(sc3nc(N4CCOCC4)c4c(c32)CC(C)(C)OC4)c(-c2ccc(Cl)cc2)c1C(=O)O,16.4 µM (active),-7.08,,
CCN(CC(=O)NCc1ccc(F)cc1)C(=O)c1cccnc1SC,,23.4,22.9% (inactive),
CCOC(=O)CN(C(=O)CSc1nnc(-c2ccncc2)n1CCCOC)c1ccccc1,,-3.7,,inactive
Cc1noc(C)c1COc1ccc(C(=O)N(C)CCOc2ccccc2)cc1,8.2 µM (active),-18.6,,
O=C(CN1CCN(c2ccccc2F)CC1)Nc1ccc2c(c1)CCC2,,-8.56,16.4% (inactive),
COc1ccc(/C=C/C(=O)c2ccc(O)cc2)cc1,,-13.4,0.146% (inactive),
CCOc1ccc(C(=O)NNC(=O)c2cc(S(=O)(=O)N3CCOCC3)ccc2Cl)cc1,25.9 µM (active),8.57,,
O=C(CN1CC(=O)Nc2ccccc21)NCCc1ccc(Cl)cc1Cl,,-5.87,-1.77% (inactive),
CC1(C)CSC(=NCCc2ccccc2)N1C(=O)c1ccc(C#N)cc1,1.3 µM (active),-0.734,,
COc1cc(NC(C)=O)ccc1NC(=O)c1cc2ccccc2o1,,11.3,1.23% (inactive),
Cc1ccc(C(=O)NNc2ncnc3c2cnn3C)cc1,,-1.39,3.58% (inactive),
Cc1ccccc1S(=O)(=O)NCC1CCCO1 (stereo unspecified),,-3.81,,inactive
O=C(c1ccccc1)N1CCC(CC2CC(c3cccc(Br)c3)=NO2)(C(=O)NCC2CCCCC2)CC1 (stereo unspecified),,21.3,-12% (inactive),
Cn1cnnc1Sc1ccc(C(F)(F)F)cc1[N+](=O)[O-],,20.3,,inactive
COc1cc(NC(=O)c2cc3ccccc3o2)ccc1NC(=O)c1ccco1,0.58 µM (active),2.99,,
CC(C)(CO)N=C1NS(=O)(=O)c2cc([N+](=O)[O-])ccc21,,2.18,0.321% (inactive),
O=C(C1=C(O)C(=O)N(CCc2ccccc2)C1c1cccs1)c1ccco1 (stereo unspecified),,,,inactive
CN1CCN(c2ccc(NC(=O)c3ccc(-c4cccc([N+](=O)[O-])c4)o3)cc2)CC1,,17.7,17.2% (inactive),

# Reference: PubChem BioAssay AID2685 (National Center for Advancing Translational Sciences (NCATS), 2010)
